This is an account of results in PubChem BioAssay (Tox21).

Calls of active or inactive are those of the source. A call without a number means that no potency is given here. Calls follow the shape of the full dose curve.
Potency is read from the fitted curve at half-maximal effect.

The target in the experiment is Acetylcholinesterase (Homo sapiens) (UniProt P22303). Put plainly: Acetylcholinesterase (AChE) small molecule antagonists: enzyme-based qHTS assay with human liver microsomes (AID 1347399). Also: nearly all actives have a fitted effect of over 60% in size. As to conditions: Potency: qHTS inhibition; outcome: qHTS inhibition; series mostly up to 115 µM. The method, boiled down: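 Recombinant human AChE (50 mU/mL in the enzyme mix) and human liver microsomes (0.25 mg/mL final) were preincubated with compound and NADPH (0.25 mg/mL final) for 30 min at 37 C. Acetylthiocholine/DTNB was then added; thiocholine was read colorimetrically after 10 min at room temperature.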
Acetylcholinesterase (Homo sapiens), sequence (P22303 whole entry, looked up): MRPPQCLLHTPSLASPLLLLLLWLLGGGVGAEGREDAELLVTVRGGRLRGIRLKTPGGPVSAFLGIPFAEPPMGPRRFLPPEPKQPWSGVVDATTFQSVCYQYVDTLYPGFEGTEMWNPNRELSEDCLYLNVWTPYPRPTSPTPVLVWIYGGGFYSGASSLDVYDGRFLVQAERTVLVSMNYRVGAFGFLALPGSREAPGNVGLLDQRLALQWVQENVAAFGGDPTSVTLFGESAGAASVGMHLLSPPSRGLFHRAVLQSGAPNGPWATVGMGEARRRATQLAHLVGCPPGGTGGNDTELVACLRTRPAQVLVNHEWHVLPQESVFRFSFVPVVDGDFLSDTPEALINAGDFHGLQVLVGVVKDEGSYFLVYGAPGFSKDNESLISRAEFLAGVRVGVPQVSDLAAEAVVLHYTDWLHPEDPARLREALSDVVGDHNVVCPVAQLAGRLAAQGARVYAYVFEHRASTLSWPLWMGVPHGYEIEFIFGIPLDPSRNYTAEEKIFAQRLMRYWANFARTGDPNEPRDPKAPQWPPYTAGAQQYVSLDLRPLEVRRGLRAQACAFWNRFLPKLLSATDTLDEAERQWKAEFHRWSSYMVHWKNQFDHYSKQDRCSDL
On the technique in general: qHTS replaces the single test concentration by a dilution series.
Regarding `COC(=O)c1ccc(OC)cc1`, the Potency entry is “inactive”.

With `COC(=O)c1cc(S(N)(=O)=O)ccc1OC`, the Potency entry was “inactive”.

Consider `CC(CN=Cc1ccccc1O)N=Cc1ccccc1O` (stereo not given), for which the Potency result is “inactive”.

In the case of `CCC(=O)/C=C/c1ccc(OC)cc1`, the Potency entry was “inactive”.

With `CCCCOCCOC(=O)CCCCCCCCC(=O)OCCOCCCC`, the Potency entry was “inactive”.

On to `O=S(=O)(O)CCN1CCN(CCO)CC1`, for which the Potency result was “inactive”.

`C#CCOC(=O)[C@@H](C)Oc1ccc(Oc2ncc(Cl)cc2F)cc1`: the Potency entry is “inactive”.

With `O=C(O)Cc1sc(-c2ccccc2)nc1-c1ccc(Cl)cc1`, the Potency entry is “inactive”.

As to `Cc1cc(-n2nc3ccc(Cl)cc3n2)c(O)c(C(C)(C)C)c1`, the Potency result was “inactive”.

Regarding `O=C(O)c1ccccc1-c1ccc(C(F)(F)F)cc1`, the Potency result is “inactive”.

With `CC1OCCC1=O` (stereo not given), the Potency entry is “inactive”.

For the compound `CC(C)CCCO`, the Potency entry was “inactive”.

As to `N#CCCCC(C#N)CCC#N` (stereo not given), the Potency entry was “inactive”.

Regarding `CCOc1cccc(N)c1`, the Potency result is “inactive”.

`Clc1cc(Cl)c2c(c1)N=C1CCCCCN1C2`: the Potency was 3.89 µM (active).

`CCCCCCCCCCCCC1CO1` (stereo not given): the Potency result is “inactive”.

As for `COc1cc(-c2ccc(N=C=O)c(OC)c2)ccc1N=C=O`, the Potency result is “inactive”.

Turning to `C=CC(=O)NCOCC(C)C`, the Potency result is “inactive”.

Turning to `O=C(c1ccccc1)C1CCC1`, the Potency result is “inactive”.

In the case of `C=C(C)CCCC`, the Potency entry is “inactive”.

As to `O=C(O)c1ccc2c(c1)nc(C(=O)NC1CCN(C3CC3)CC1)n2Cc1cc(-c2ccc(Cl)s2)on1`, the activity change, negative = inhibition is 0.834% [at 23.6 µM] (inactive).

As for `COc1cc(OC)cc(OC)c1`, the Potency entry is “inactive”.

Consider `CCOc1ccc(NC(=O)OC(C)C)cc1OCC`, for which the Potency entry was “inactive”.

As for `O=C1N(c2ccccc2)c2ccccc2C1(Cc1ccncc1)Cc1ccncc1`, the Potency entry is “inactive”.

With `CC(S)C(=O)NCC(=O)O` (stereo not given), the Potency result was “inactive”.

For `NC(=O)c1c(Cl)cccc1Cl`, the Potency result was “inactive”.

In the case of `O=C(O)CCCCCCCCCCCBr`, the Potency result was “inactive”.

For the compound `Cc1cc(C(C#N)c2ccc(Cl)cc2)c(Cl)cc1NC(=O)c1cc(I)cc(I)c1O` (stereo not given), the Potency result is “inactive”.

For `O=Cc1cccc(Br)c1`, the Potency result was “inactive”.

Take `CC(C)=CCC/C(C)=C/CC/C(C)=C/CCC(=O)OC/C=C(\C)CCC=C(C)C`: the Potency entry was “inactive”.

Turning to `O=C(Cn1ccnc1[N+](=O)[O-])NCCO`, the Potency entry was “inactive”.

As for `CO[C@H]1C=CO[C@@]2(C)Oc3c(C)c(O)c4c(O)c(cc(O)c4c3C2=O)NC(=O)/C(C)=C\C=C/[C@H](C)[C@H](O)[C@@H](C)[C@@H](O)[C@@H](C)[C@H](OC(C)=O)[C@@H]1C`, the Potency entry is “inactive”.

In the case of `CC(C)COC(=O)COc1ccc(Cl)cc1Cl`, the Potency result was “inactive”.

Consider `CCCCCC(C)OC(=O)COc1ccc(Cl)c2cccnc12` (stereo not given), for which the Potency entry was “inactive”.

Regarding `CC(C)C(=O)OCC(C)(C)C(O)C(C)C` (stereo not given), the Potency entry is “inactive”.

As for `CC(C)CCOC(=O)c1ccc(N(C)C)cc1`, the Potency result was “inactive”.

Turning to `COc1cc(C(=O)NC2CCCNC2)cc(OC)c1OC` (stereo not given), the Potency entry was “inactive”.

For `N#CSCSc1nc2ccccc2s1`, the Potency result is “inactive”.

In the case of `CN(C)CCN1CCN(c2cccc(Cl)c2)C1=O`, the Potency entry was “inactive”.

Regarding `O=C(Nc1ccc(Cl)cc1)Nc1ccc(Cl)c(C(F)(F)F)c1`, the Potency result was “inactive”.
